Measurements as given in PubChem BioAssay AID1259343 (VanderVen Lab, College of Veterinary Medicine, Cornell …, 2017).
Hit rate of the full screen: of about 6,200 compounds, about 2,900 (47%) were called active. The set was probably picked from earlier hits. This is one part of the list. Values without a mark were called inactive. Cut-off read from the data, not from the text of the source: active = inhibition above about 50%; inactive = the rest.

test: Mycobacterium tuberculosis growth inhibition, primary screen (AID 1259343); settings: inhibition: at 10 µM, stronger effect = higher value; outcome: 10 uM

| Structure (SMILES) | inhibition |
| --- | --- |
| COC(=O)Cc1ccc(NC(=O)c2cnccn2)cc1 | 87.5% (active) |
| O=S(=O)(Nc1ccc2ccccc2c1)c1ccc(F)c(F)c1F | 84.5% (active) |
| COc1ccc(OCCCCOc2ccccc2[N+](=O)[O-])cc1 | 76.2% (active) |
| CC(=NNC(=O)c1cc(C)oc1C)c1ccc2c(c1)Nc1ccccc1S2 | 47.6% |
| COC(=O)C1C(c2ccccc2)C2(c3ccccc3)C(C)(C)C12C(=O)OC (stereo not given) | 10.3% |
| CC(=O)N(C)c1ccc(NC(C)c2ccc(F)c(F)c2)cc1 (stereo not given) | 20% |
| COc1cccc(-c2ccccc2NC(=O)C2CCN(CC3CCCCC3)CC2)c1 | 89.8% (active) |
| O=C(CCc1cccs1)N1CCOC(CCCc2ccccc2)C1 (stereo not given) | 34.9% |
| O=C1c2ccccc2C(=O)N1CC1CC2C=CC1C2 (stereo not given) | 38.1% |
| CCc1cc(C=NC2CCCCC2)c(O)s1 | 54.5% (active) |
| CCCS(=O)(=O)N1CCc2[nH]c3ccc(F)cc3c2C1 | 22.7% |
| Cc1cc(NC(=O)c2cccc(C(F)(F)F)c2)n(-c2nc3c(c(=O)[nH]2)CCC3)n1 | 100% (active) |
| Cc1cc(=O)[nH]c(-n2nc(C)cc2NC(=O)C23CC4CC(CC(C4)C2)C3)n1 | 99.3% (active) |
| Cc1nc(-c2ccc(NC(=O)COC3CCCCC3)cc2)cs1 | 95% (active) |
| Cn1c(-c2cccc(C(F)(F)F)c2)cc2c(Nc3ccncc3)nccc21 | 97.1% (active) |
| CCCCNC(=S)NN=Cc1ccc(C)o1 | 81.2% (active) |
| CC(C)c1ccc(OP(N)(=O)Oc2ccccc2F)cc1 (stereo not given) | 12.2% |
| Cc1ccccc1Cc1nnc(CN(CC(C)O)c2ccccc2)o1 (stereo not given) | 80.1% (active) |
| COc1cccc(C=NNC(=O)c2cc(-c3ccc(Cl)s3)[nH]n2)c1 | 68% (active) |
| COC(=O)c1ccc(Nc2ccc(OCC3CCCO3)cc2)nn1 (stereo not given) | 93.6% (active) |
| CC1CN(c2ccc(-c3nnc(Br)s3)cc2)CC(C)(C)O1 (stereo not given) | 10.5% |
| CCc1ncc(CN2CCCC(C(=O)Nc3cccc(-c4ccc(F)cc4)c3)C2)cn1 (stereo not given) | 77% (active) |
| CC(C)(C)c1ccc(S(=O)(=O)/C=C/C#N)cc1 | 102% (active) |
| CCOC(=O)c1c(C)c(C(=O)NCCC(C)C)c(C)n1Cc1ccccc1 | 56.4% (active) |
| O=C(CCS(=O)(=O)c1ccccc1F)Nc1ccc(I)cc1 | 80.2% (active) |

| Structure (SMILES) | inhibition |
| --- | --- |
| O=C(NC(=S)Nc1ccc(N2CCN(C(=O)c3ccccc3)CC2)cc1)c1ccco1 | 99.1% (active) |
| CNC(=S)NN=C(C)c1ccc(Cl)s1 | 47.3% |
| CCc1ccc(C(O)c2ncc(-c3cccc(C(F)(F)F)c3)[nH]2)cc1 (stereo not given) | 34% |
| O=C(C1CCCC1)N1CCN(c2nc(-c3ccccc3Cl)nc3cc(Cl)ccc23)CC1 | 24.6% |
| Fc1ccc(-n2nnc3c(SCc4cccc(F)c4)ncnc32)cc1 | -31.5% |
| O=C(OCC(=O)N(C1CCCCC1)C1CCCCC1)c1ccc([N+](=O)[O-])o1 | -1.53% |
| CCCCNC(=S)N1CC2(C)CC1CC(C)(C)C2 (stereo not given) | 90.3% (active) |
| O=C(NCc1ccc(Cl)cc1)c1cncn1-c1ccc(-c2ccc(F)c(F)c2)cc1 | -2.19% |
| C=C(C)CNC(=S)NN=CC1=CCC2CC1C2(C)C (stereo not given) | 23% |
| CCCN(CC(=O)N(Cc1ccccc1)Cc1sccc1C)C(=O)Nc1ccc(C(=O)OCC)cc1 | 89.4% (active) |
| O=C(Nc1ccc(N2CCC(NCCC3=CCCCC3)CC2)cc1)c1ccc2c(c1)OCO2 | 47% |
| Cc1cc(C2=NNC(=NCC3CCCO3)SC2)c(C)n1Cc1cccs1 (stereo not given) | 23.6% |
| O=C(NC1CC1)c1ccc(Oc2ccc(Br)cc2)nc1 | 16.1% |
| O=C(Nc1ccc(Cl)c(Cl)c1)Nc1cc(C(F)(F)F)c[nH]c1=O | 9.25% |
| CCOC(=O)C(=O)N1CCC(c2nc(-c3ccc(F)c(F)c3)no2)CC1 | 75.8% (active) |
| Cc1ccc(NNC2CC(=O)N(N(C)C)C2=O)cc1 (stereo not given) | 78.2% (active) |
| CC(C)c1cnc(COc2ccc(Br)nc2)o1 | 38.6% |
| Cc1cc(NC(=O)c2cccc(C(F)(F)F)c2)n(-c2nc(C)c(C)c(=O)[nH]2)n1 | 33.9% |
| CS(=O)(=O)c1ccc([C@@H](O)[C@@H](CO)NC(=O)C(Cl)Cl)cc1 | 44.5% |
| Clc1ccc(Nc2nccc3c2ncn3Cc2ccccc2)cc1 | 57.3% (active) |
| CCc1nc2c(OCCOc3ccc(F)cc3)cccn2c1N(C)C(=O)c1ccccc1F | 45.2% |
| C=C(Br)Cn1c(-c2cccs2)nc2ccccc21 | 4.18% |
| Fc1cccc(CNCC2CC(c3ccc(Cl)c(Cl)c3)=NO2)c1 (stereo not given) | 57.1% (active) |
| O=[N+]([O-])c1ccc(C=NC2=NN(c3cccc(C(F)(F)F)c3)CC2)o1 | 87.8% (active) |
| O=C(NCC1CC1)c1cc(-c2ccc(Br)cc2)n[nH]1 | 2.7% |
